The values below come from PubChem BioAssay.

Unmarked numbers belong to inactive results. Unless noted, the rule behind the calls is not given here.

A short description of one test: ATP-based viability of Huh7 replicon cells – cell-based, CellTiter-Glo luminescence, basal, 48 h, cytotoxicity control for HCV replication inhibitor project, primary screen (AID 1143).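 Note: Huh7 hepatoma cells carrying a hepatitis C replication reporter with no stimulus; test concentration not given here.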 The settings on record: higher = more signal, called active from +8 up or from −8 down. A general note: In antiviral work, replicon cells carry a viral genome segment that copies itself.
`CC(C)N1CC=CC23O[C@@H]4C=CCOC(=O)[C@@H]4[C@H]2C(=O)N(CCO)[C@@H]3C1=O` (some centres not stated): the z-score is 0.273. Consider `COC(=O)[C@@]1(Cc2ccccc2)[C@H]2c3cc(C(=O)N4CCCC4)n(C)c3C[C@H]2CN1C(=O)c1ccccc1`, for which the z-score is -1.6.

In the case of `O=C1[C@]2(CO)C=C(Br)[C@@H](C[C@@H]2c2ccccc2)[C@@]12CO2`, the z-score is -0.296. With `CCCCC(O)C1C=CC2C(=O)N(C3CCCCC3)C(=O)C2N1Nc1ccc(OC)cc1` (configuration not stated), the z-score was -0.527. As for `COc1ccc(C(O)C2C=CC3C(=O)N(c4ccccc4)C(=O)C3N2Nc2ccc([N+](=O)[O-])cc2)cc1OCc1ccccc1` (configuration not stated), the z-score was -0.317. Turning to `Cc1ccc(S[C@]2(C(=O)NCc3ccccc3)CC(=O)N(Cc3ccccc3)[C@@H]2c2ccc(CO)cc2)cc1`, the z-score is -0.618.

With `C=C(COC)/C(=C/C[C@H](OC(=O)c1ccncc1)c1cccc(OCCO)c1)c1cc(C(=O)OC)ccc1OC`, the z-score was -0.865. With `COC(=O)[C@@]1(Cc2ccccc2)[C@H]2c3cc(C(=O)N(C)C)n(Cc4cc(C)n(C)n4)c3C[C@H]2CN1C(=O)c1ccccc1`, the z-score is -1.31. On to `COC(=O)[C@@]1(Cc2ccccc2N=[N+]=[N-])COC(c2ccc(OCCCO)cc2)=N1`, for which the z-score was -2.44. On to `CN1CCC(CCCO)=CC1c1ccc(CN2CCCC2)cc1` (configuration not stated), for which the z-score is -0.428.

For `CC(=CC1CCCCC1)[C@@H](NC(=O)c1ccc(C(F)(F)F)cc1)c1ccc(-c2ccccc2)cc1`, the z-score is -0.992.

The nature of another test: Pseudomonas biofilm growth suppression – PAO1 strain, BacTiter-Glo luminescence, LB-PBS, primary screen (AID 1144). The settings on record: P. aeruginosa PAO1 biofilm, 12 h, higher = more signal.
`C=CCC(OC(C)=O)[C@@H]1[C@@H](N(Cc2cccc3ccccc23)C(=O)c2cccc3ccccc23)c2cc(OCCCO)ccc2N1C(=O)c1ccc2ccccc2n1` (some centres not stated): the z-score was 0.603. With `COc1ccc(C(O)C2C=CC3C(=O)NC(=O)C3N2Nc2ccccn2)cc1OCc1ccccc1` (configuration not stated), the z-score is -0.484. In the case of `CCCN1C(=O)[C@@]2(CCC(=O)OC(C)(C)C)N=C(c3ccc(OCCCO)cc3)O[C@H]2c2ccccc21`, the z-score was -1.36. On the same count and under the same terms, to `COc1cccc(C(=O)O[C@H]2CC[C@]3(C)C4=C(CCC3C2(C)C)[C@]2(C)CC[C@H]([C@H](C)CCCC(C)C)[C@@]2(C)CC4)c1` (some centres not stated) belongs -1.11; to `COc1cc2c(cc1OC)CN(C(=O)[C@@H]1[C@H]3C(=O)O[C@H](c4ccccc4)[C@H](c4ccccc4)N3[C@H](c3ccccc3OCCO)[C@@]13C(=O)Nc1ccc(C#CCNC(N)=O)cc13)CC2`, -0.105. Turning to `CN(C)CCCCNC(=O)[C@H]1C[C@H]2C(=O)N[C@@H](Cc3ccccc3)C(=O)N2[C@H]1c1ccc(O)cc1`, the z-score was -1.49.

For the compound `COc1ccc(CCN2C(=O)[C@@]3(Cc4ccccc42)c2ccccc2C(=O)N(Cc2ccccc2Cl)[C@H]3c2ccc(CO)cc2)cc1`, the z-score was -0.456.

For the compound `CCCCCCCCCCC(O)C1C=CC2C(=O)N(Cc3ccccc3)C(=O)C2N1n1cnnc1` (configuration not stated), the z-score is -0.0968. On to `COCCOC(=O)N1C(=O)[C@@]2(c3cc(C#CCC(C(=O)OC)C(=O)OC)ccc31)[C@H](C(=O)N1CCN(c3ncccn3)CC1)[C@H]1C(=O)O[C@H](c3ccccc3)[C@H](c3ccccc3)N1[C@@H]2c1ccc(OCCO)cc1`, for which the z-score is -1.66. For the compound `C=C(COC)C(=O)CC[C@@H](OC(=O)c1cccnc1)c1ccc(CO)o1`, the z-score is -0.0359. As to `C=C[C@@H](COC(C)=O)N(Cc1ccc([N+](=O)[O-])cc1)S(=O)(=O)c1ccc(Br)cc1`, the z-score is -0.91. For `O=C1O[C@@H](c2ccccc2)[C@@H](c2ccccc2)N2[C@@H](c3ccc(O)cc3)[C@]3(C(=O)Nc4ccc(C#CC5(O)CCCCCC5)cc43)[C@@H](C(=O)N3CCCCCCC3)[C@H]12`, the z-score was -1.55. For the compound `COC(=O)C[C@@H]1C[C@H](C)[C@]2(O1)C(=O)N(Cc1ccccc1)c1ccc(NC(C)=O)cc12`, the z-score is 0.347. As to `CC(C)(C)N1CC=CC23O[C@@H]4C=CCOC(=O)[C@@H]4[C@H]2C(=O)N(CCCCCO)[C@@H]3C1=O` (some centres not stated), the z-score was 0.123. `C=CCN1C(=O)[C@]2(O[C@H](CCO)[C@@H]([Si](C)(C)c3ccc(OC)cc3)[C@@H]2C)c2cc(NC(=O)[C@H](C)O)ccc21`: the z-score was 1.01. For `C=CC(=C)C1=CCO[C@@H]1[C@H]1CCCN1S(=O)(=O)c1ccccc1[N+](=O)[O-]`, the z-score is -0.484.

As for `COc1ccc(NN2C(C(O)c3ccc(OC)c(OCc4ccccc4)c3)C=CC3C(=O)N(C4CCCCC4)C(=O)C32)cc1` (configuration not stated), the z-score was -1.73. Consider `[N-]=[N+]=NCc1ccccc1[C@@H]1OC(c2ccc(OCCCO)cc2)=N[C@]1(Cc1ccccc1)C(=O)N1CCCCC1`, for which the z-score is -0.641.

`CC(C)(C)N1CC=CC23O[C@@H]4/C=C\CCCOC(=O)C4[C@H]2C(=O)N(CCO)[C@@H]3C1=O` (some centres not stated): the z-score is -0.647. As to `O=C1O[C@H](c2ccccc2)[C@H](c2ccccc2)N2[C@H]1[C@@H](C(=O)O)[C@]1(C(=O)Nc3ccc(C#CC4=CCCCC4)cc31)[C@H]2c1ccc(OCCO)cc1`, the z-score was -1.37. Take `COC(=O)C[C@H]1O[C@]2(C(=O)N(Cc3ccccc3)c3ccc(NC(C)=O)cc32)[C@@H](C)[C@@H]1[Si](C)(C)c1ccc(OC)cc1`: the z-score was 0.695. On the same count and under the same terms, in the case of `CC(C)CNC(=O)[C@@H]1c2ccccc2C(=O)N(Cc2cc(C(F)(F)F)cc(C(F)(F)F)c2)[C@H]1c1ccc(CO)cc1` it was 0.788; in that of `COc1ccccc1CN1C(=O)c2ccccc2[C@@H](C(=O)NCCN2CCOCC2)[C@@H]1c1ccc(CO)cc1`, -1.04; in that of `NCCCCCCNC(=O)[C@H]1C[C@H]2C(=O)NCC(=O)N2[C@H]1c1cccc(OCCO)c1`, 0.0567. Turning to `COCCOC(=O)N1C(=O)[C@@]2(c3ccccc31)[C@H](C(=O)NC[C@H](O)c1ccccc1)[C@H]1C(=O)O[C@H](c3ccccc3)[C@H](c3ccccc3)N1[C@@H]2c1ccc(OCCO)cc1`, the z-score was -1.46. With `CC(C)N1CC=CC23O[C@@H]4C=CCOC(=O)[C@@H]4[C@H]2C(=O)N(CCO)[C@@H]3C1=O` (some centres not stated), the z-score is -0.289. For the compound `COC(=O)[C@@]1(Cc2ccccc2)[C@H]2c3cc(C(=O)N4CCCC4)n(C)c3C[C@H]2CN1C(=O)c1ccccc1`, the z-score is 0.218. With `O=C1[C@]2(CO)C=C(Br)[C@@H](C[C@@H]2c2ccccc2)[C@@]12CO2`, the z-score is -0.547. Same read-out and setting: in the case of `CCCCC(O)C1C=CC2C(=O)N(C3CCCCC3)C(=O)C2N1Nc1ccc(OC)cc1` (configuration not stated) it was -1.47; in that of `COc1ccc(C(O)C2C=CC3C(=O)N(c4ccccc4)C(=O)C3N2Nc2ccc([N+](=O)[O-])cc2)cc1OCc1ccccc1` (configuration not stated), 0.208; in that of `Cc1ccc(S[C@]2(C(=O)NCc3ccccc3)CC(=O)N(Cc3ccccc3)[C@@H]2c2ccc(CO)cc2)cc1`, 0.395.

For the compound `C=C(COC)/C(=C/C[C@H](OC(=O)c1ccncc1)c1cccc(OCCO)c1)c1cc(C(=O)OC)ccc1OC`, the z-score is 0.358. As to `COC(=O)[C@@]1(Cc2ccccc2)[C@H]2c3cc(C(=O)N(C)C)n(Cc4cc(C)n(C)n4)c3C[C@H]2CN1C(=O)c1ccccc1`, the z-score was 0.381. Take `COC(=O)[C@@]1(Cc2ccccc2N=[N+]=[N-])COC(c2ccc(OCCCO)cc2)=N1`: the z-score was 0.335. For the compound `CN1CCC(CCCO)=CC1c1ccc(CN2CCCC2)cc1` (configuration not stated), the z-score was -0.692. On the same count and under the same terms, in the case of `CC(=CC1CCCCC1)[C@@H](NC(=O)c1ccc(C(F)(F)F)cc1)c1ccc(-c2ccccc2)cc1` it was -0.019.
